In the library only some 32% were active in any assay of this set; here they are far more common.
CYP2C9 act: activators of human CYP2C9; P11712; recombinant CYP2C9, luciferin-H conversion, luminescence; hits give high values; factor 1 = untreated enzyme, 0 = blocked; activation factor at 5 µM; hit rate 1.4% among 96,000;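 active = activation factor of 2 or more for CYP2C9 at a 5 µM dose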
CYP2C19 activ: activators of human cytochrome P450 2C19; P33261; recombinant CYP2C19, luciferin-H EGE luminescence; hits give high values; 0 = fully inhibited enzyme, 1 = untreated enzyme; activation factor at 5 µM; 96,000 tested, under 10 active; AID 1025;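 active = activation factor of at least 2 at 5 µM in the primary screen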
Target sequence (P33261 whole entry, looked up): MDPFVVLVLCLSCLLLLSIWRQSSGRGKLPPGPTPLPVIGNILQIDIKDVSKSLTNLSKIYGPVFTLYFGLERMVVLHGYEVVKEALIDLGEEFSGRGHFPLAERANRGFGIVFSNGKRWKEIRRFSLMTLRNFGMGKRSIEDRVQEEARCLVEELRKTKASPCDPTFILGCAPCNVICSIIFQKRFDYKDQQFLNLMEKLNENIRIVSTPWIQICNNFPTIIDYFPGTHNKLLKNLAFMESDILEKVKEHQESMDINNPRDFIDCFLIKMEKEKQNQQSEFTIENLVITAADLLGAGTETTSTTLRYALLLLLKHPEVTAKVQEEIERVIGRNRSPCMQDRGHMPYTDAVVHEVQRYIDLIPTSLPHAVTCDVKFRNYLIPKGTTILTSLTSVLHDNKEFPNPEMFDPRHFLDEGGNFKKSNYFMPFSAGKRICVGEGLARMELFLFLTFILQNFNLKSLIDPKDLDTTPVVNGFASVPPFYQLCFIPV
CYP2C9 inh: blocks human cytochrome P450 2C9. P11712. CYP2C9 Supersomes, luciferin-H conversion, luminescence. inhibition, % at 5 µM. hit rate 20% among 96,000;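 active = blocking of liver enzyme CYP2C9 beyond about 50% at 5 µM, limit read from the data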
CYP2C19 inhib: inhibitors of human CYP2C19. inhibition, % at 5 µM. P33261. CYP2C19 Supersomes, luciferin-H EGE luminescence, 30 min. hit rate 21% among 96,000. AID 778;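 active = CYP2C19 inhibition above a set limit at 5 µM in the primary screen, cut at about 50% in these data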
PostGolgi ctrl: yeast control strain growth, post-Golgi counter-screen | efflux-deficient yeast background strain, growth absorbance A615, 16 h | inhibition, % at 10 µM | hit rate 5% among 98,000 | AID 738
PostGolgi yeast: growth inhibition of a yeast mutant, post-Golgi transport screen; post-Golgi transport phenotypic cell assay; inhibition, % at 10 µM; hit rate 0.9% among 98,000; AID 739;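 also: yeast cells grown in 1536-well plates; yeast grown about 18 h at 30C before absorbance read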
Each line names hits and unclear results; the compound was inactive in the other large screens. Rule as the data show it, unless noted: active = inhibition above about 30%; inactive = the rest.

O=C(NC(NCc1ccccn1)(C(F)(F)F)C(F)(F)F)c1ccco1	none
CCCCOc1ccc(S(=O)(=O)NNC(=O)C2Cc3c(ccc4ccccc34)O2)cc1 (configuration not stated)	none
CC(C)N(Cc1ccccc1)C(=O)c1cnc2n(c1=O)CCS2	none
COc1ccc(-c2nc(NC(=O)Cn3ccc(C(F)(F)F)n3)sc2C)cc1	CYP2C19 inhib 57
O=C(Cn1c(=O)oc2cc(S(=O)(=O)N3CCc4ccccc43)ccc21)N1CCCCC1	none
COc1ccc(-c2cn[nH]c2N)cc1	none
CCOc1ccc2[nH]c(=O)c(CN(CCO)C(=O)CC)cc2c1	none
O=C(O)CCSCc1ccccc1F	none
Cc1ccc(Cn2ccc(NC(=O)c3cc(-c4ccccc4)on3)n2)cc1	none
COc1ccc(C(=O)Nc2cc(OC)c(NC(=O)c3ccco3)cc2OC)cc1	none
CC1Cc2nc(SCC(=O)Nc3ccc4c(c3)OCCO4)n(C)c(=O)c2S1 (configuration not stated)	CYP2C9 inh 52
CCn1c(SCC(=O)Nc2nc(C)c(C)s2)nnc1-c1ccco1	CYP2C19 inhib 79.5
CN(C)S(=O)(=O)N(Cc1ccc(Br)cc1)c1ccccc1	CYP2C19 inhib 86
Cc1cc(-c2ccccc2)[nH]c(=O)c1S(=O)(=O)c1ccccc1	none
CCOCCCNC(=O)C1CCN(S(=O)(=O)N(CC(C)C)CC(C)C)CC1	none
Cc1nc(SCC(=O)N2CCCc3ccccc32)c2oc3ccccc3c2n1	PostGolgi ctrl 41
COc1ccc(N2C(=O)C(Cl)=C(N(CCO)Cc3ccccc3)C2=O)cc1	CYP2C9 inh 97.5, CYP2C19 inhib 96.9
Cc1cc(C)nc(/N=C(\N)Nc2cc([N+](=O)[O-])ccc2C)n1	none
CCC(=O)N1CCN(c2ccc(NC(=O)COc3ccccc3Cl)cc2)CC1	CYP2C9 inh 70.7, CYP2C19 inhib 80.7
CC(=O)Nc1ccc(S(=O)(=O)Nc2cccc(-c3nc4ccccc4o3)c2)cc1	CYP2C9 inh 98, CYP2C19 inhib 91
COCCNC(=O)c1ccc2c(c1)nc(C)n2-c1cc(OC)c(OC)c(OC)c1	none
O=C1S/C(=C/c2ccc(N3CCOCC3)o2)C(=O)N1Cc1ccc(F)cc1	none
CCC(C)NCCOCCSc1ccc(Cl)cc1 (configuration not stated)	none
O=S(=O)(NCc1ccc(Cl)cc1)c1ccc(Cl)nc1	CYP2C19 inhib 90
CCNC(=O)c1ccc(-n2nc(C(F)(F)F)c3c2CCCC3)cc1	CYP2C9 act 2.5
CC(=O)Nc1cc(C(=O)N2CCN(C)CC2)ccc1Sc1ccc(C)cc1	none
CCC(C)Sc1nc2c(c(=O)[nH]c(=O)n2C)n1Cc1ccc(Cl)cc1 (configuration not stated)	PostGolgi ctrl 46.3
O=C(c1ccco1)n1c(=S)nc2ccccn21	CYP2C19 inhib 72
O=C(CN1CCOCC1)NCC12CC3CC(CC(C3)C1)C2	PostGolgi ctrl 36.7
CC1(C)Cc2c(C#N)c(N3CCN(C(=O)c4ccco4)CC3)nc(-c3ccco3)c2CS1	none (no result: CYP2C9 act, CYP2C19 activ, CYP2C9 inh, CYP2C19 inhib)
CCN(CCNc1ccc(Cl)cc1[N+](=O)[O-])C(=O)c1cc([N+](=O)[O-])c(N(C)C)cc1OC	CYP2C9 inh 80, CYP2C19 inhib 76
Cc1ccccc1OCCNC(=O)CNC(=O)c1ccccc1O	none
Cc1nc2c(C#N)c[nH]n2c(=O)c1Cc1ccccc1	CYP2C9 inh 63
CC(C)(NO)/C(=N\O)c1ccc(Cl)cc1	none
NC(=O)c1sc2nc3c(c(-c4ccc(Cl)cc4)c2c1N)CCCC3	PostGolgi ctrl 35
COc1ccc2c(c1OC)C(=O)OC2CC(=O)c1ccc(O)c(O)c1 (configuration not stated)	CYP2C19 inhib 50.6
O=C(CN1CCCCC1)Nc1cccc([N+](=O)[O-])c1	none
C/C=C/c1ccc(OCCSc2nc(C)cc(=O)[nH]2)c(OC)c1	CYP2C9 inh 53
O=C(Nc1ccc2nc(-c3cccnc3)[nH]c2c1)c1ccco1	none
C/C(N)=C(/C#N)C(=O)COC(=O)c1cc(S(=O)(=O)N2CCCCC2)ccc1C	CYP2C19 inhib 51
CC(=O)Nc1nc(C)c(-c2csc(Nc3ccc(O)cc3)n2)s1	CYP2C9 inh 76
CSc1ccc2nnc(-c3cccc(F)c3)n2n1	none
O=C(CCc1nc(-c2ccccc2F)no1)NC1CCCCC1	none
CCC(NC(=O)NC1=NCCS1)(C(F)(F)F)C(F)(F)F	none
Cc1nc2sc3c(c2c2nc(-c4ccco4)nn12)CCCC3	none
Cc1ccc(N)cc1CN1CCCC1=O	none
CCOC(=O)c1cnn2c(C(F)(F)F)cc(-c3cn(C)nc3C)nc12	CYP2C9 inh 85, CYP2C19 inhib 57
CN1CCN(C(=O)CSc2nc(-c3ccncc3)ccc2C#N)CC1	none
CCCCSc1nnc2c(n1)[nH]c1ccccc12	none
CCc1ccc(C2=NN(S(C)(=O)=O)C(c3cccs3)C2)cc1 (configuration not stated)	CYP2C19 inhib 56
O=C(CN1CCCc2ccccc21)NC(=O)NCc1ccco1	CYP2C19 inhib 69
O=C(CSc1nnc(SCc2cccc3ccccc23)s1)c1ccc2c(c1)OCO2	CYP2C9 inh 62.8, CYP2C19 inhib 51.5
COc1ccc(NC(=O)CN2CCN(S(=O)(=O)c3ccc(Cl)cc3)CC2)cc1	CYP2C19 inhib 81
COc1cccc(C(=O)/C=C/Nc2cccc(O)c2)c1	CYP2C19 inhib 91
COc1ccc(N2CCN(C(=O)CCNS(=O)(=O)c3ccc4c(c3)CCC(=O)N4)CC2)cc1	none (no result: CYP2C9 act, CYP2C19 activ, CYP2C9 inh, CYP2C19 inhib)
CC(C)(C)NS(=O)(=O)c1ccc(NS(C)(=O)=O)cc1	none
Cc1cc(=O)[nH]c(SCCOc2ccc(OC(C)C)cc2)n1	CYP2C9 inh 75, CYP2C19 inhib 66
[O-][n+]1onc2c1CCC1N(O)C(c3ccccc3)CC21O (configuration not stated)	none
CC(=O)Nc1nc2ccc(-c3nc4ccccc4o3)cc2s1	none (no result: CYP2C9 act, CYP2C19 activ, CYP2C9 inh, CYP2C19 inhib)
Cc1cc(Nc2ccc(Br)cc2)n2nc(C)nc2n1	none (no result: CYP2C9 act, CYP2C19 activ, CYP2C9 inh, CYP2C19 inhib)
COC(=O)CSc1nc2ncccc2[nH]1	PostGolgi ctrl 35
CCOc1ccc(NC(=O)C2CCN(S(=O)(=O)c3c(C)n[nH]c3C)CC2)cc1	none
O=C(Nc1ccccc1)OCN1C(=O)c2ccccc2C1=O	none
Cn1ccnc1SCC(=O)N(C1CCCCC1)C1CCCCC1	none
CN1CC(=O)N(CC(=O)NCc2ccc3c(c2)OCO3)C1=O	none
Cc1ccc(NC2OC(CO)C(O)C(O)C2O)cc1 (configuration not stated)	none
N#CC1=C(N)Oc2cc(N)ccc2C1c1ccc(F)cc1 (configuration not stated)	CYP2C9 inh 50, CYP2C19 inhib 74
CCC(=O)N1CCN(c2ccccc2NC(=O)c2cccc(C)c2)CC1	CYP2C9 inh 71, CYP2C19 inhib 77
COc1ccc(CNc2nc3ccccc3n2Cc2ccccc2)cc1OC	CYP2C9 inh 65.8, CYP2C19 inhib 52.7

High-throughput results deposited in PubChem by several laboratories.
